From publication PMC8384837, “Expanding the binding specificity for RNA recognition by a PUF domain”

Columns and labels:
Test in all cases: yeast three-hybrid, YBZ-1, SC-Leu-His + 0.5 mM 3-AT, 4 days
Conditions in all cases: tags: N-Gal4 AD-HA kept; label: inside an RPR1-promoter hybrid RNA with tandem MS2 sites; ssRNA
[1] = target: PUM1 PUF domain R3-GPC (Homo sapiens, UniProt Q14671 828-1176, C935G;R936P;Q939C)
Procedure, shortened: (§1)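 Matching RNA elements and Pumilio-1 PUF domain libraries, randomized at the three base-contacting residues of every repeat, were co-expressed from a centromeric plasmid in strain YBZ-1 (LexA–MS2 coat fusion, HIS3 reporter). The repeat regions were PCR-amplified and Illumina-sequenced from cells grown four days on SC-Leu (input) or SC-Leu-His + 0.5 mM 3-AT (selection). The interaction score is the log change in variant frequency from input to selection. It is computed in log2, with a pseudocount of 1 for absent variants.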

[2] = target: PUM1 PUF domain R4-GPM (Homo sapiens, UniProt Q14671 828-1176, N971G;H972P;Q975M)
PUM1 PUF domain R4-GPM, sequence (Q14671 828-1176 N971G/H972P/Q975M): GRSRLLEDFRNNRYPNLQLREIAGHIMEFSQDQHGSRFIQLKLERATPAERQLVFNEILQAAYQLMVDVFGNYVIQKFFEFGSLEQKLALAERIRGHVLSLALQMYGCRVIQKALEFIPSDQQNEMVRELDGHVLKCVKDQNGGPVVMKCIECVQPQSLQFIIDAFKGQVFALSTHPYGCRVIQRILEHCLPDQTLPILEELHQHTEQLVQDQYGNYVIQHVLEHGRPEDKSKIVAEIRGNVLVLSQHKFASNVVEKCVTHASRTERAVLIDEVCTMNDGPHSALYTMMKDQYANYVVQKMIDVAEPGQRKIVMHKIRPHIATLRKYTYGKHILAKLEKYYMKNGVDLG
Procedure, shortened: as §1

[3] = target: PUM1 PUF domain R5-IYH (Homo sapiens, UniProt Q14671 828-1176, C1007I;R1008Y;Q1011H)
PUM1 PUF domain R5-IYH, sequence (Q14671 828-1176 C1007I/R1008Y/Q1011H): as the sequence (Q14671 828-1176 N971G/H972P/Q975M) above, with G144N, P145H, M148Q, C180I, R181Y, Q184H counted along it
Procedure, shortened: as §1

[4] = target: PUM1 PUF domain R3-DWR (Homo sapiens, UniProt Q14671 828-1176, C935D;R936W;Q939R)
PUM1 PUF domain R3-DWR, sequence (Q14671 828-1176 C935D/R936W/Q939R): as the sequence (Q14671 828-1176 N971G/H972P/Q975M) above, with C108D, R109W, Q112R, G144N, P145H, M148Q counted along it
Procedure, shortened: as §1

[5] = target: PUM1 PUF domain R8-RWS (Homo sapiens, UniProt Q14671 828-1176, N1122R;Y1123W;Q1126S)
PUM1 PUF domain R8-RWS, sequence (Q14671 828-1176 N1122R/Y1123W/Q1126S): as the sequence (Q14671 828-1176 N971G/H972P/Q975M) above, with G144N, P145H, M148Q, N295R, Y296W, Q299S counted along it
Procedure, shortened: as §1

[6] = target: PUM1 PUF domain R3-THF (Homo sapiens, UniProt Q14671 828-1176, C935T;R936H;Q939F)
PUM1 PUF domain R3-THF, sequence (Q14671 828-1176 C935T/R936H/Q939F): as the sequence (Q14671 828-1176 N971G/H972P/Q975M) above, with C108T, R109H, Q112F, G144N, P145H, M148Q counted along it
Procedure, shortened: as §1

[7] = target: PUM1 PUF domain R4-NNV (Homo sapiens, UniProt Q14671 828-1176, H972N;Q975V)
PUM1 PUF domain R4-NNV, sequence (Q14671 828-1176 H972N/Q975V): as the sequence (Q14671 828-1176 N971G/H972P/Q975M) above, with G144N, P145N, M148V counted along it
Procedure, shortened: as §1

[8] = target: PUM1 PUF domain R4-PYC (Homo sapiens, UniProt Q14671 828-1176, N971P;H972Y;Q975C)
PUM1 PUF domain R4-PYC, sequence (Q14671 828-1176 N971P/H972Y/Q975C): as the sequence (Q14671 828-1176 N971G/H972P/Q975M) above, with G144P, P145Y, M148C counted along it
Procedure, shortened: as §1

[9] = target: PUM1 PUF domain R4-VPG (Homo sapiens, UniProt Q14671 828-1176, N971V;H972P;Q975G)
PUM1 PUF domain R4-VPG, sequence (Q14671 828-1176 N971V/H972P/Q975G): as the sequence (Q14671 828-1176 N971G/H972P/Q975M) above, with G144V, M148G counted along it
Procedure, shortened: as §1

[10] = target: PUM1 PUF domain R4-GRC (Homo sapiens, UniProt Q14671 828-1176, N971G;H972R;Q975C)
PUM1 PUF domain R4-GRC, sequence (Q14671 828-1176 N971G/H972R/Q975C): as the sequence (Q14671 828-1176 N971G/H972P/Q975M) above, with P145R, M148C counted along it
Procedure, shortened: as §1

[11] = target: PUM1 PUF domain R5-RSD (Homo sapiens, UniProt Q14671 828-1176, C1007R;R1008S;Q1011D)
PUM1 PUF domain R5-RSD, sequence (Q14671 828-1176 C1007R/R1008S/Q1011D): as the sequence (Q14671 828-1176 N971G/H972P/Q975M) above, with G144N, P145H, M148Q, C180R, R181S, Q184D counted along it
Procedure, shortened: as §1

[12] = target: PUM1 PUF domain R5-RQH (Homo sapiens, UniProt Q14671 828-1176, C1007R;R1008Q;Q1011H)
PUM1 PUF domain R5-RQH, sequence (Q14671 828-1176 C1007R/R1008Q/Q1011H): as the sequence (Q14671 828-1176 N971G/H972P/Q975M) above, with G144N, P145H, M148Q, C180R, R181Q, Q184H counted along it
Procedure, shortened: as §1

[13] = target: PUM1 PUF domain R3-IWT (Homo sapiens, UniProt Q14671 828-1176, C935I;R936W;Q939T)
PUM1 PUF domain R3-IWT, sequence (Q14671 828-1176 C935I/R936W/Q939T): as the sequence (Q14671 828-1176 N971G/H972P/Q975M) above, with C108I, R109W, Q112T, G144N, P145H, M148Q counted along it
Procedure, shortened: as §1

[14] = target: PUM1 PUF domain R3-ARD (Homo sapiens, UniProt Q14671 828-1176, C935A;Q939D)
PUM1 PUF domain R3-ARD, sequence (Q14671 828-1176 C935A/Q939D): as the sequence (Q14671 828-1176 N971G/H972P/Q975M) above, with C108A, Q112D, G144N, P145H, M148Q counted along it
Procedure, shortened: as §1

[15] = target: PUM1 PUF domain R3-FRL (Homo sapiens, UniProt Q14671 828-1176, C935F;Q939L)
PUM1 PUF domain R3-FRL, sequence (Q14671 828-1176 C935F/Q939L): as the sequence (Q14671 828-1176 N971G/H972P/Q975M) above, with C108F, Q112L, G144N, P145H, M148Q counted along it
Procedure, shortened: as §1

[16] = target: PUM1 PUF domain R5-LNL (Homo sapiens, UniProt Q14671 828-1176, C1007L;R1008N;Q1011L)
PUM1 PUF domain R5-LNL, sequence (Q14671 828-1176 C1007L/R1008N/Q1011L): as the sequence (Q14671 828-1176 N971G/H972P/Q975M) above, with G144N, P145H, M148Q, C180L, R181N, Q184L counted along it
Procedure, shortened: as §1

[17] = target: PUM1 PUF domain R5-THV (Homo sapiens, UniProt Q14671 828-1176, C1007T;R1008H;Q1011V)
PUM1 PUF domain R5-THV, sequence (Q14671 828-1176 C1007T/R1008H/Q1011V): as the sequence (Q14671 828-1176 N971G/H972P/Q975M) above, with G144N, P145H, M148Q, C180T, R181H, Q184V counted along it
Procedure, shortened: as §1

[18] = target: PUM1 PUF domain R5-SGT (Homo sapiens, UniProt Q14671 828-1176, C1007S;R1008G;Q1011T)
PUM1 PUF domain R5-SGT, sequence (Q14671 828-1176 C1007S/R1008G/Q1011T): as the sequence (Q14671 828-1176 N971G/H972P/Q975M) above, with G144N, P145H, M148Q, C180S, R181G, Q184T counted along it
Procedure, shortened: as §1

[19] = target: PUM1 PUF domain R8-KHT (Homo sapiens, UniProt Q14671 828-1176, N1122K;Y1123H;Q1126T)
PUM1 PUF domain R8-KHT, sequence (Q14671 828-1176 N1122K/Y1123H/Q1126T): as the sequence (Q14671 828-1176 N971G/H972P/Q975M) above, with G144N, P145H, M148Q, N295K, Y296H, Q299T counted along it
Procedure, shortened: as §1

[20] = target: PUM1 PUF domain R8-GHK (Homo sapiens, UniProt Q14671 828-1176, N1122G;Y1123H;Q1126K)
PUM1 PUF domain R8-GHK, sequence (Q14671 828-1176 N1122G/Y1123H/Q1126K): as the sequence (Q14671 828-1176 N971G/H972P/Q975M) above, with G144N, P145H, M148Q, N295G, Y296H, Q299K counted along it
Procedure, shortened: as §1

PUM1 PUF domain R3-GPC, sequence (Q14671 828-1176 C935G/R936P/Q939C): as the sequence (Q14671 828-1176 N971G/H972P/Q975M) above, with C108G, R109P, Q112C, G144N, P145H, M148Q counted along it

How did the binding signal [1] turn out when “GGCUAGAACUAGUGGAUCCCCCGGCGCCCGGCGGCUCGAGCCCGGGUAAGUGUAAAUAGUCUGCAUGCCGCCGGGCGCCAUGCCUGCAGGUCGACUCUAGAAAACAUG” was run?
The binding signal was 2.57 log2 enrichment (interaction score).

And the binding signal [2]?
The binding signal was 2.8 log2 enrichment (interaction score).

What about the binding signal [3] of the same sequence?
The binding signal was 4.47 log2 enrichment (interaction score).

What about the binding signal [4] of the same sequence?
The binding signal was 0.88 log2 enrichment (interaction score).

And the binding signal [5]?
The binding signal was 4.8 log2 enrichment (interaction score).

And the binding signal [6]?
The binding signal was 3.81 log2 enrichment (interaction score).

What about the binding signal [7] of the same sequence?
Its binding signal is 1.31 log2 enrichment (interaction score).

And the binding signal [8]?
The binding signal was 7.66 log2 enrichment (interaction score).

What about the binding signal [9] of the same sequence?
Its binding signal is 3.14 log2 enrichment (interaction score).

What about the binding signal [10] of the same sequence?
The binding signal was 4.62 log2 enrichment (interaction score).

What does the source list for “GGCUAGAACUAGUGGAUCCCCCGGCGCCCGGCGGCUCGAGCCCGGGUAAGUGUCAAUAGUCUGCAUGCCGCCGGGCGCCAUGCCUGCAGGUCGACUCUAGAAAACAUG”?
binding signal [11]: 2.74 log2 enrichment (interaction score); binding signal [12]: 3.64 log2 enrichment (interaction score)

How did the binding signal [13] turn out when “GGCUAGAACUAGUGGAUCCCCCGGCGCCCGGCGGCUCGAGCCCGGGUAAGUGUAAGUAGUCUGCAUGCCGCCGGGCGCCAUGCCUGCAGGUCGACUCUAGAAAACAUG” was run?
Its binding signal is 3.1 log2 enrichment (interaction score).

And the binding signal [14]?
Its binding signal is 4.51 log2 enrichment (interaction score).

And the binding signal [4]?
Its binding signal is 1.12 log2 enrichment (interaction score).

And the binding signal [15]?
The binding signal was 4.24 log2 enrichment (interaction score).

Which binding signal [7] does the source give for “GGCUAGAACUAGUGGAUCCCCCGGCGCCCGGCGGCUCGAGCCCGGGUAAGUGUACAUAGUCUGCAUGCCGCCGGGCGCCAUGCCUGCAGGUCGACUCUAGAAAACAUG” here?
The binding signal was 2.48 log2 enrichment (interaction score).

And the binding signal [8]?
The binding signal was 6.68 log2 enrichment (interaction score).

What about the binding signal [9] of the same sequence?
The binding signal was 2.82 log2 enrichment (interaction score).

And the binding signal [10]?
Its binding signal is 0.93 log2 enrichment (interaction score).

How did the binding signal [1] turn out when “GGCUAGAACUAGUGGAUCCCCCGGCGCCCGGCGGCUCGAGCCCGGGUAAGUGUAAUUAGUCUGCAUGCCGCCGGGCGCCAUGCCUGCAGGUCGACUCUAGAAAACAUG” was run?
The binding signal was 2.82 log2 enrichment (interaction score).

And the binding signal [4]?
Its binding signal is 3.53 log2 enrichment (interaction score).

Which results are given for “GGCUAGAACUAGUGGAUCCCCCGGCGCCCGGCGGCUCGAGCCCGGGUAAGUGUUAAUAGUCUGCAUGCCGCCGGGCGCCAUGCCUGCAGGUCGACUCUAGAAAACAUG”?
binding signal [16]: 3.35 log2 enrichment (interaction score); binding signal [11]: 2.65 log2 enrichment (interaction score); binding signal [17]: 3.33 log2 enrichment (interaction score)

Which binding signal [7] does the source give for “GGCUAGAACUAGUGGAUCCCCCGGCGCCCGGCGGCUCGAGCCCGGGUAAGUGUAUAUAGUCUGCAUGCCGCCGGGCGCCAUGCCUGCAGGUCGACUCUAGAAAACAUG” here?
The binding signal was 3.42 log2 enrichment (interaction score).

What about the binding signal [8] of the same sequence?
The binding signal was 7.49 log2 enrichment (interaction score).

What about the binding signal [9] of the same sequence?
Its binding signal is 2.52 log2 enrichment (interaction score).

What about the binding signal [10] of the same sequence?
The binding signal was 2.46 log2 enrichment (interaction score).

Which binding signal [18] does the source give for “GGCUAGAACUAGUGGAUCCCCCGGCGCCCGGCGGCUCGAGCCCGGGUAAGUGUGAAUAGUCUGCAUGCCGCCGGGCGCCAUGCCUGCAGGUCGACUCUAGAAAACAUG” here?
The binding signal was 2.85 log2 enrichment (interaction score).

What does the source list for “GGCUAGAACUAGUGGAUCCCCCGGCGCCCGGCGGCUCGAGCCCGGGUAAGCGUAAAUAGUCUGCAUGCCGCCGGGCGCCAUGCCUGCAGGUCGACUCUAGAAAACAUG”?
binding signal [19]: 4.89 log2 enrichment (interaction score); binding signal [20]: 2.58 log2 enrichment (interaction score); binding signal [5]: 5.59 log2 enrichment (interaction score)
